FBW7 act = FBW7 E3 ligase activators, primary screen, biochemical, AlphaScreen, human | F-box/WD repeat-containing protein 7 (Homo sapiens), Q969H0 | AlphaScreen FBW7–phospho-cyclin E peptide binding, activator screen | normalized activity (activation), % at 26.1 µM | 650,000 tested, 0.13% active | AID 1259310, 2017; in the data active = normalized activity above about 1.9%;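 note: purified mutant Fbw7 with reduced substrate affinity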
GPR151 activ = activators of human GPR151, primary screen, cell-based, PathHunter beta-arrestin, luminescence; G-protein coupled receptor 151 (Homo sapiens), Q8TDV0; PathHunter beta-arrestin GPR151 cells; activation, % at 11.2 µM; 650,000 tested, 1% active; in the data active = activation above about 4.9%
MITF primary = MITF inhibitors, primary screen, biochemical, AlphaScreen, human. Microphthalmia-associated transcription factor (Homo sapiens), O75030. AlphaScreen MITF homodimerization, bead proximity signal. inhibition, % at 2.6 µM. 650,000 tested, 0.91% active. AID 1259374, 2018; in the data active = inhibition above about 50%
TEAD-YAP block = TEAD-YAP interaction inhibition, primary screen, TEAD-YAP interaction inhibitor project, luminescence, HEK-TIYL cells; AID 1259422, 2018; TEAD-Gal4/YAP UAS-luciferase luminescence; inhibition, % at 9.12 µM; 640,000 tested, 1.4% active; in the data active = inhibition above about 32%
Numbers stand for hits; n = inactive. Rows were chosen to be rich in hits. Some 3.5% of all compounds tested hit in one or more screens of this group.

SMILES | FBW7 act | GPR151 activ | MITF primary | TEAD-YAP block
Oc1ccc(C=Nc2cccc3cnccc23)c(O)c1O | n | n | 61 | n
Cn1ncc2cc(Nc3nccc(-c4cncc(N5CCOCC5)c4)n3)ccc21 | n | n | n | 68.7
O=C1N=C(N2CCCC2)S/C1=C/c1ccc(O)cc1 | n | n | n | n
Cc1cccc(N2CCN(c3ncnc4c3cnn4-c3ccccc3)CC2C)c1 (stereo unspecified) | n | n | n | 43
CC(C)COC(=O)c1ccc(NC(=O)COc2ccc(Br)cc2)cc1 | n | n | n | 35
O=C(NCc1nc2ccccc2[nH]1)c1ccc2nc(-c3ccc(N4CCOCC4)nc3)sc2c1 | 6.9 | n | n | n
Cc1ccc(OCC(O)Cn2c(C3CC(=O)N(c4ccccc4F)C3)nc3ccccc32)cc1C (stereo unspecified) | n | n | n | 32
CCOC(=O)c1ccc(-n2c(C)c3cnc4nn(-c5ccccc5)c(=O)c-4cc3c2C)cc1 | n | n | n | n
CC(C)NC(=O)c1ccc(CS(=O)(=O)c2c(Cl)cccc2Cl)o1 | n | n | n | n
COc1ccc(CCNc2ncnc3c2nc(Nc2ccc(N4CCOCC4)cc2)n3C(C)C)cc1 | n | n | n | 79.0
COc1cc(OC)c(OC)cc1CN1CCN(C2CCCC2)CC1 | n | n | n | n
Cc1cccc(C)c1N=C1S/C(=C\c2cn(Cc3ccc(Cl)cc3Cl)nc2-c2ccccc2)C(=O)N1c1ccccc1 | n | n | n | n
COc1ccc(C(=O)Nn2c(SCC(=O)N3CCN(c4ccccc4)CC3)nc3ccccc3c2=O)cc1 | n | n | n | 77
COc1ccccc1C(=O)N1CCN(Cc2ccc3ccccc3c2)CC1 | n | n | n | n
CN1CCN(CC(=O)c2cccs2)CC1 | n | n | n | n
CC(=O)N(/C=C1\Sc2ccccc2C1=O)c1ccc(C(=O)O)cc1 | n | n | n | n
COc1ccc(O)c(/C=N/NC(=O)/C(=C\c2cccs2)NC(=O)c2ccccc2)c1 | n | n | n | 58
C#CCOc1ccc(/C=C2\C(=O)ON=C2C)cc1OC | n | n | 67.7 | n
Cn1c(SCC(=O)NCc2ccccn2)nc2sc3c(c2c1=O)CCCC3 | n | n | n | n
C=CCc1cccc(/C=N/NC(=O)c2ccc(OC)cc2)c1O | n | n | n | 50
O=C(N/N=C/c1ccc2ccccc2c1)c1ccc(O)cc1O | n | n | n | 37
COc1ccc2ccccc2c1CN1CCN(C)C(CCO)C1 (stereo unspecified) | n | n | n | n
COc1ccc(OC)c(Nc2c([N+](=O)[O-])c(=O)oc3ccccc23)c1 | n | n | n | n
CC(=O)N1c2ccccc2NC2=C(C(=O)CCC2)C1c1cccc(Br)c1 (stereo unspecified) | n | n | n | 37.2
COc1cccc(NS(=O)(=O)c2cc(C(=O)N3CCCC3)ccc2NCCc2ccc(OC)c(OC)c2)c1 | n | n | n | n
SMILES | FBW7 act | GPR151 activ | MITF primary | TEAD-YAP block
COC(=O)CCCC(=O)N1CCCC(N2CCN(c3ccccc3OC)CC2)C1 (stereo unspecified) | n | n | n | n
CC(=O)N1CCN(c2ccc(NC(=O)COc3ccccc3[N+](=O)[O-])cc2Cl)CC1 | n | n | n | n
CCN1OCN(c2nc(N(C)C)nc(N(C)C)n2)C1=N | n | n | n | n
CC(C)CNC(=O)c1ccc2c(c1)CC(c1nc3ccc(-c4ccnc(N)n4)cc3[nH]1)CO2 (stereo unspecified) | 2.3 | n | n | n
CC(C)N(CCNc1nc(NCc2cccnc2)nc2c1ncn2CCN1CCCC1=O)C(C)C | n | n | n | n
COc1ccc(/C=N/NC(=O)C2CC(=O)N(c3ccc(Br)cc3)C2)cc1 (stereo unspecified) | n | n | n | n
CCc1n[n+](CC(=O)c2ccccc2)c(N)s1 | n | n | n | 57
CCOc1ccc(N(C(C)C(=O)Nc2ccccc2Cl)S(C)(=O)=O)cc1 (stereo unspecified) | n | n | n | n
O=C(O)C1C2CC=CC2c2cc(Br)cc3c2N1CC1CC=CC31 (stereo unspecified) | 5.5 | n | n | n
COc1ccccc1C(=O)Nn1c(-c2ccc(C(C)(C)C)cc2)nc2ccccc2c1=O | n | n | n | 40
Cn1cccc1CN1CCN(C(=O)c2ccc([N+](=O)[O-])cc2)CC1 | n | n | n | n
Cc1ccc(-n2nc3c(c2NC(=O)Cc2ccc(F)cc2)CS(=O)(=O)C3)cc1 | n | n | n | n
COc1ccc(N2CC(NC(=O)C3CCCC3)CC2=O)cc1 (stereo unspecified) | n | n | n | n
CCC(Nc1ccc(Br)cc1)C(=O)N/N=C/c1ccc(O)cc1O (stereo unspecified) | n | n | n | 76
Nc1nc(NCCOc2ccccc2)cc(Nc2ccccc2)n1 | n | n | n | n
COC(=O)c1ccccc1NC(=O)c1sc2ncn(CC(=O)N3CC(C)CC(C)C3)c(=O)c2c1C (stereo unspecified) | n | n | n | n
O=C1c2ccccc2C(=O)c2c(O)c([N+](=O)[O-])cc(O)c21 | n | n | n | n
CNC(=O)/C(C#N)=C/c1c(Oc2cc(C)cc(C)c2)nc2ccccn2c1=O | n | n | n | 32
CN(C)c1ccc(C(=O)Nc2ccccc2C(N)=O)cc1 | n | n | n | 52
CCOC(=O)c1ccc(SCC2CCCO2)c([N+](=O)[O-])c1 (stereo unspecified) | n | n | n | n
O=S(=O)(NC1=NCCS1)c1ccc(N=NN2CCOCC2)cc1 | n | n | n | n
O=[N+]([O-])c1ccc(CN2CCC(N3CCCC3)CC2)cc1 | n | n | n | n
Cc1sc(NC(=O)c2ccc(S(=O)(=O)N(C)C)cc2)nc1-c1ccccc1 | n | n | n | 41
CCOc1ccc(-c2cc(C(=O)N/N=C/c3ccccc3O)[nH]n2)cc1 | n | n | n | 50.5
Cc1ccc2c(c1)C(C)CC(C)(C)N2C(=O)CSc1ncccn1 (stereo unspecified) | n | n | n | n
SMILES | FBW7 act | GPR151 activ | MITF primary | TEAD-YAP block
COc1cc(/C=C2/SC(=Nc3ccccc3)NC2=O)ccc1O | n | n | n | n
O=C(CCc1ccccc1)Nc1ccc(S(=O)(=O)N2CCC(c3nc4ccccc4[nH]3)CC2)cc1 | n | n | n | 32
CCOC(=O)CCCCC(=O)c1[nH]c(=O)[nH]c1CSC(=N)N | n | n | n | n
COc1cccnc1-c1ncn(-c2ccc(Nc3nccc(-c4cc(F)cc(N5CCOCC5)c4)n3)cc2)n1 | n | n | n | 83
COc1cc(/C=C2\SC(N)=NC2=O)ccc1OCC(=O)Nc1ccc(C)cc1 | n | n | n | 34
O=C1CC(c2ccccc2Cl)CC2=C1C(c1ccccc1F)Nc1ccccc1N2 (stereo unspecified) | n | n | n | n
COc1cc(CN2CCN(C(=O)c3cccnc3)CC2)cc(OC)c1OC | n | n | n | n
Cc1ccc(OCC(=O)Nc2nccs2)c(Br)c1 | n | n | n | 98
O=C1N/C(=C/c2cc(Br)cs2)C(=O)N1c1cccc(Cl)c1 | n | n | n | n
Cc1csnc1NC(=O)c1c(N)nc2c(c1C(F)(F)F)OC1=C(CCC1)O2 | n | n | n | 96
CC(=O)c1cccc(-c2nc(NCc3nc4ccccc4[nH]3)c3ncn(-c4ccsc4)c3n2)c1 | n | n | n | 69
Cc1nc(SCC(N)=O)c(C#N)c(C)c1Cl | n | n | n | n
Cc1c2c(=O)n(-c3nc4ccccc4s3)[nH]c2cc(=O)n1Cc1ccccc1 | n | n | 71 | n
C/C(=N/OC(=O)c1ccccc1)C(=O)c1ccco1 | n | n | n | n
Cc1ccn2cc(-c3ccc(Cl)cc3)nc2c1 | n | n | n | 78.4
CCOC(=O)c1[nH]c(C)c(C(=O)Nc2cc(F)ccc2F)c1C | n | n | n | 42
CCOc1ccc(NC(=O)c2ccc(F)c(S(=O)(=O)NC3CCCC3)c2)cc1 | n | n | n | 69
CC(=O)NC(c1ccc(Cl)cc1)c1ccc2cccnc2c1O (stereo unspecified) | n | n | n | 90
